In PubChem BioAssay:
Records with an inconclusive call do not appear. Calls of active or inactive are those of the source. Cut-off read from the data, not from the text of the source, unless noted: active = inhibition above about 80%; inactive = the rest.

Experiments:
[1] = SU-DIPG-XXV glioma cell viability, MIPE5.0 library, qHTS (AID 1347068; cut-off not given, nearly all actives have IC50 up to about 30 µM)
[2] = LFS_MB_P medulloblastoma growth inhibition, cell-based, chromothripsis tumors, cisplatin or BGB combos (AID 1671449); conditions: LFS_MB_P medulloblastoma cells;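 note: cells exposed for 96 hours; 0% = vehicle DMSO and 100% = killing by high DMSO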
[3] = HDN33 neuroblastoma growth inhibition, cell-based, chromothripsis tumors, cisplatin or BGB combos (AID 1671450); conditions: HDN33 neuroblastoma cells, stronger effect = higher value;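 note: cells exposed to compound for four days; 0% = vehicle DMSO and 100% = cell killing by high DMSO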
[4] = ICB984 medulloblastoma cell growth inhibition, synergistic combos for chromothripsis tumors, cisplatin or BGB combos (AID 1671451; call rule not given here;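 note: cells exposed for 96 hours before readout; 0% = vehicle DMSO and 100% = killing by high DMSO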); conditions: ICB984 medulloblastoma cells, drug combinations, stronger effect = higher value
[5] = LFS_MB_1R medulloblastoma cell growth inhibition, synergistic combos for chromothripsis tumors, cisplatin or BGB combos (AID 1671452); conditions: LFS_MB_1R medulloblastoma cells, stronger effect = higher value;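 note: cells exposed for 96 hours before readout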
[6] = HTB85 osteosarcoma cell growth inhibition, synergistic combos for chromothripsis tumors, BGB or cisplatin IC20 combos (AID 1671453); conditions: HTB85 osteosarcoma cells, drug combinations, stronger effect = higher value;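 note: cells exposed for 96 hours before readout; 0% = vehicle DMSO and 100% = high DMSO killing control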
[7] = CRL2098 osteosarcoma cell growth inhibition, synergistic combos for chromothripsis tumors, BGB or cisplatin IC20 combos (AID 1671454); conditions: CRL2098 osteosarcoma cells, drug combinations, stronger effect = higher value;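 note: cells exposed for 96 h before readout; 0% = vehicle DMSO and 100% = killing by high DMSO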
[8] = HD-MB03 medulloblastoma cell growth inhibition, synergistic combos for chromothripsis tumors, BGB or cisplatin IC20 combos (AID 1671455; in the data active = inhibition above about 83%;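 note: 0% = vehicle DMSO and 100% = high DMSO as cytotoxic control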); conditions: HD-MB03 medulloblastoma cells, stronger effect = higher value
[9] = UWB1.289 ovarian carcinoma cell growth inhibition, synergistic combos for chromothripsis tumors, BGB or cisplatin combos (AID 1671456); conditions: UWB1.289 ovarian carcinoma cells, stronger effect = higher value;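 note: cells exposed to compound for four days; 0% = vehicle DMSO and 100% = killing by high DMSO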
[10] = LFS_MB_2R medulloblastoma cell growth inhibition, synergistic combos for chromothripsis tumors, cisplatin combos (AID 1671457); conditions: LFS_MB_2R medulloblastoma cells, stronger effect = higher value;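 note: cells exposed to compound for four days before readout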
[11] = MDA-MB-436 breast carcinoma cell growth inhibition, synergistic combos for chromothripsis tumors, BGB or cisplatin combos (AID 1671458; call rule not given here;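 note: cells exposed for 96 hours; 0% = vehicle DMSO and 100% = killing by high DMSO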); conditions: MDA-MB-436 breast carcinoma growth inhibition, drug combinations, stronger effect = higher value
[12] = UWB1.289_BRCA1 ovarian cancer growth, cell-based, BGB or cisplatin combinations (AID 1671459); conditions: UWB1.289 BRCA1 ovarian carcinoma, drug combinations, stronger effect = higher value
[13] = human astrocyte viability loss, single and combined drugs, cytotoxicity control for chromothriptic childhood tumor combination screen, cell-based, BGB or cisplatin IC20 combos (AID 1671460); conditions: Human astrocytes, drug combinations, stronger effect = higher value;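 note: cells exposed to compounds for 96 hours before viability readout; 0% = vehicle and 100% = killing control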
[14] = growth inhibition of BT084 medulloblastoma cells, cell-based, ICGC_MB145, cisplatin and BGB IC40 combos (AID 1671461); conditions: drug combinations, stronger effect = higher value;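 note: cells exposed to drugs for 96 hours; 0% = vehicle DMSO and 100% = high DMSO full killing control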
[15] = growth inhibition of RCMB18 medulloblastoma cells, cell-based, cisplatin and BGB IC40 combos (AID 1671462); conditions: stronger effect = higher value;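 note: cells exposed to compound for four days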
[16] = growth inhibition of CRL1545 osteosarcoma cells, cell-based, cisplatin and BGB IC20 combos (AID 1671464); conditions: stronger effect = higher value;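 note: cells exposed to compound for 96 hours before readout; 0% = vehicle DMSO and 100% = high DMSO killing control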
[17] = measured here: combination with BGB IC40, at 0.05 µM
[18] = measured here: with BGB IC20 combination, at 0.5 µM
[19] = measured here: with cisplatin IC20 combination, at 0.5 µM
[20] = measured here: combination with cisplatin, at 0.5 µM
[21] = measured here: combination with cisplatin, at 5 µM

Structure (SMILES): CS(=O)(=O)c1ccc(-c2nnc(/C=C/c3nnc(-c4ccc(C#N)cc4)o3)n2-c2ccccc2Cl)nc1
- outcome [1]: inactive
- inhibition ([2]; at 0.5 µM, stronger effect = higher value): 1.48% (inactive)
- inhibition ([2]; measured here: combination with BGB IC20, at 0.005 µM): 2.99%
- inhibition ([2]; measured here: combination with BGB IC40, at 0.005 µM): 6.48%
- inhibition [2, 17]: 30.7%
- inhibition ([2]; measured here: combination with cisplatin, at 0.5 µM, stronger effect = higher value): -5.01%
- inhibition ([2]; measured here: combination with cisplatin, at 5 µM, stronger effect = higher value): -36.6%
- inhibition ([3]; BGB combo, at 5 µM): 21%
- inhibition ([3]; at 0.5 µM): 30.9% (inactive)
- inhibition ([3]; cisplatin combo, at 5 µM): 23.5%
- inhibition [3, 18]: 33.7%
- inhibition [3, 19]: 23.2%
- inhibition ([3]; single agent, at 5 µM): 31.3%
- inhibition ([4]; BGB IC20 combo, at 0.005 µM): -3.28%
- inhibition ([4]; BGB IC40 combo, at 0.005 µM): -14.7%
- inhibition ([4]; BGB IC40 combo, at 0.05 µM): -5.67%
- inhibition ([4]; at 0.5 µM): -26.5% (inactive)
- inhibition ([4]; cisplatin combo, at 0.05 µM): -9.85%
- inhibition ([4]; cisplatin combo, at 0.5 µM): -33.8%
- inhibition ([4]; cisplatin combo, at 5 µM): -19.1%
- inhibition ([4]; measured here: 5 uM single agent, at 5 µM): -5.85%
- inhibition ([5]; at 0.5 µM): -3.64% (inactive)
- inhibition [5, 17]: 0.706%
- inhibition [5, 20]: -21.2%
- inhibition [5, 21]: -35.8%
- inhibition ([6]; at 0.5 µM): 15.7% (inactive)
- inhibition ([6]; measured here: with BGB IC20, at 0.5 µM): 7.63%
- inhibition ([6]; measured here: with BGB IC20, at 5 µM): -0.396%
- inhibition ([6]; measured here: with cisplatin IC20, at 0.5 µM): 4.78%
- inhibition ([6]; measured here: with cisplatin IC20, at 5 µM): 9.69%
- inhibition ([6]; single agent, at 5 µM): 38.8%
- inhibition ([7]; at 0.5 µM): 7.89% (inactive)
- inhibition ([7]; measured here: combination with BGB at IC20, at 0.5 µM): 3.4%
- inhibition ([7]; measured here: combination with cisplatin at IC20, at 0.5 µM): 15.6%
- inhibition ([8]; at 0.5 µM): 11.5% (inactive)
- inhibition ([8]; measured here: combo with BGB at IC20, at 0.5 µM): 0.481%
- inhibition ([8]; measured here: combo with cisplatin at IC20, at 0.5 µM): 19.9%
- inhibition ([9]; at 0.5 µM): 15.3% (inactive)
- inhibition ([9]; measured here: inhibition with BGB combination, at 0.05 µM): 0.045%
- inhibition ([9]; measured here: inhibition with cisplatin combination, at 0.05 µM): 15.1%
- inhibition ([10]; at 0.5 µM): -0.5% (inactive)
- inhibition [10, 20]: 14.1%
- inhibition [10, 21]: -1.82%
- inhibition ([11]; at 0.5 µM): 7.83% (inactive)
- inhibition ([11]; measured here: BGB combination, at 0.5 µM): -1.04%
- inhibition ([11]; measured here: BGB combination, at 5 µM): -5.11%
- inhibition ([11]; measured here: cisplatin combination, at 0.5 µM): 9.17%
- inhibition ([11]; measured here: cisplatin combination, at 5 µM): 11.5%
- inhibition ([12]; BGB combination, concentration series, at 5 µM): 22.9%
- inhibition ([12]; at 0.5 µM): 12.5% (inactive)
- inhibition ([12]; cisplatin combination, concentration series, at 5 µM): 17.8%
- inhibition ([13]; at 0.5 µM): 40.8% (inactive)
- inhibition ([13]; measured here: combo with BGB IC20, at 0.5 µM): 29.7%
- inhibition ([13]; measured here: combo with cisplatin IC20, at 0.5 µM): 52.2%
- inhibition ([14]; at 0.5 µM): -12.2% (inactive)
- inhibition ([14]; cisplatin combination, at 0.5 µM): 3.06%
- inhibition ([14]; cisplatin combination, at 5 µM): 6.23%
- inhibition ([14]; measured here: BGB IC40 combination 0.05 uM, at 0.05 µM): -3.22%
- inhibition ([14]; single agent, at 5 µM): -30%
- inhibition ([15]; at 0.5 µM): 3.73% (inactive)
- inhibition ([15]; cisplatin combo, at 5 µM): 7.03%
- inhibition ([15]; measured here: BGB IC40 combination, at 0.05 µM): -6.83%
- inhibition [15, 20]: 19.3%
- inhibition ([15]; single agent, at 5 µM): -0.278%
- inhibition ([16]; at 0.5 µM): -40.3% (inactive)
- inhibition [16, 18]: -43.6%
- inhibition [16, 19]: -38.6%
- inhibition ([16]; single agent, at 0.05 µM): -1.31%
- inhibition ([16]; single agent, at 5 µM): -32.2%
